# Data reported in PubChem BioAssay (Tox21).
# Where “and” joins values, the source holds several entries; their conditions need not be identical. Identical values can stand only once. Inconclusive results are not listed. Calls of active or inactive are those of the source. The call rests on the fitted dose curve; in most records, active means well fitted activation curve with a large enough effect in the repeat runs; inconclusive means weak or mixed curves; inactive means flat fitted curve, though single readings scatter.
# Experiment: A CellTox Green Cytotoxicity Assay to monitor cytotoxicity in HepG2 cells - 16 hour (AID 1224876); further: nearly all actives have a fitted effect of over 45% in size
# Conditions: CellTox Green fluorescence; series mostly up to 76.8 µM; cytotoxicity increase: at the top concentration
# Description: National Center for Advancing Translational Sciences [NCATS]
# NIH Chemical Genomics Center [NCGC]
# U.S. Environmental Protection Agency [EPA]
# National Institutes of Environmental Health Sciences [NIEHS]
# National Toxicology Program [NTP]
# Cell-based models are critical for drug discovery. Determining the natural cytotoxic effects resulting from test compounds is an essential research activity. A CellTox Green Cytotoxicity Assay to monitor cytotoxicity in real time of continues cell culture during 40 hours of the compound treatment was used to screen Tox21 10K library compounds in HepG2 cells. CellTox Green Cytotoxicity Assay is a nonlytic, homogeneous, biofluorescent method to measure cytotoxicity in cell culture after experimental manipulation. The assay system uses a proprietary asymmetric cyanine dye that is excluded from viable cells but preferentially stains the dead cell's DNA. […] Viable cells produce no appreciable increases in fluorescence. Therefore, the fluorescence signal produced by the binding interaction with dead cell DNA is proportional to cytotoxicity.
# The mixture of HepG2 cell suspension and reagents were dispensed at 600cells/6 ul/well in 1536-well tissue culture treated black solid bottom plates using a Multidrop dispenser. After the assay plates were incubated at a 37 C/5% CO2 incubator for 5 hours, 23 nL of compounds dissolved in DMSO, positive and negative controls was transferred to the assay plate by a pintool work station. The plates were incubated at 37 C for 40 hours. The fluorescence intensity were measured at 0h, 8h, 16h, 24h, 32h and 40h time points using ViewLux plate reader during compound treatment.
# On the % scale 0 is the no-effect control and ±100 the full control effect; potency means the concentration at half of the fitted maximal effect.
SMILES,Potency,cytotoxicity increase
COCC(=O)O[C@]1(CCN(C)CCCc2nc3ccccc3[nH]2)CCc2cc(F)ccc2[C@@H]1C(C)C,19 µM (active),–
Cc1cn[nH]c1,–,2.06% [at 35.3 µM] (inactive)
CCCCCCCC(OC)OC,–,-0.743% [at 35.3 µM] (inactive)
Nc1ccc2cc3ccc(N)cc3nc2c1,49 µM (active) and 21.3 µM (active),–
CCCSS/C(CCO)=C(\C)N(C=O)Cc1cnc(C)nc1N,–,1.85% [at 35.3 µM] (inactive)
CC1(C)C(=O)N(Br)C(=O)N1Br,–,-2.48% (inactive)
O=c1cccc[nH]1,–,-3.07% (inactive)
CCC(=O)OCCc1ccccc1,–,0.287% (inactive)
C=C/C=C/C=C/CCCCC,–,-3.81% [at 15.8 µM] (inactive)
CCCCCCCCCCCCOC(=O)c1cc(O)c(O)c(O)c1,48.8 µM (active) and 38.9 µM (active),–
CCc1cccc(C)c1,–,-12.5% (inactive)
Cc1ccc(CCn2c3c(c4cc(Cl)ccc42)CN(C)CC3)cn1,–,26.2% [at 35.3 µM] (inactive)
CC1CCCNC1 (stereo not given),–,-7.06% (inactive)
O=C(O)c1cccc(Cl)n1,–,24.8% (inactive)
O=C1c2c(O)ccc(O)c2C(=O)c2c(NCCNCCO)ccc(NCCNCCO)c21,–,-62.4% [at 35.3 µM] (inactive)
CCN(CC)CCOC(=O)C1(C2CCCCC2)CCCCC1,23.9 µM (active),–
CCOC(=O)CN,–,0.233% (inactive)
CCCCOc1ccc(C(=O)CCN2CCCCC2)cc1,19 µM (active),–
CCCCCCCCC(C)=O,–,-5.02% (inactive)
CC(COC(=O)c1ccccc1)OC(=O)c1ccccc1 (stereo not given),–,-8.17% (inactive)

SMILES,Potency,cytotoxicity increase
Cc1ccc(O)cn1,–,0.389% (inactive)
COc1cccc(O)c1,–,-2.09% (inactive)
O=C1OC(OC(=O)c2cccnc2Nc2cccc(C(F)(F)F)c2)c2ccccc21 (stereo not given),–,-0.155% [at 35.3 µM] (inactive)
CCC(C)c1ccccc1 (stereo not given),–,-10% (inactive)
CC(C)=C1CC[C@@H](C)CC1=O,–,0.446% (inactive)
O=CC1CC1,–,-5.88% (inactive)
CCOC(=O)C1=C(C)NC(C)=C(C(=O)OCC)C1c1ccccc1/C=C/C(=O)OC(C)(C)C,–,8.55% [at 35.3 µM] (inactive)
O=C1OC(=O)c2ccc3c4c(ccc1c24)C(=O)OC3=O,–,-2.87% (inactive)
CC1(C)COCN1,–,-20.4% (inactive)
Cc1ccc(-n2[nH]c(C)c(N=Nc3cccc(-c4cccc(C(=O)O)c4)c3O)c2=O)cc1C,–,-6.57% [at 35.3 µM] (inactive)
CCC1CCCCC1,–,-10.5% (inactive)
CS(C)(=O)=O,–,-21.4% (inactive)
C[C@@]12C(=O)OC(=O)[C@]1(C)C1CCC2O1,23.9 µM (active),–
CC(C)(C)c1cc(/C=C2\SC(=N)NC2=O)cc(C(C)(C)C)c1O,43.6 µM (active),–
[O]=[Zr],–,-16.9% (inactive)
CCOC(=O)N1CCC(=C2c3ccc(Cl)cc3CCc3cccnc32)CC1,–,21% (inactive)
CCOCOCC,–,-5.51% (inactive)
CCOC(=O)CC(C)O (stereo not given),–,1.66% (inactive)
CCCCCCCC/C=C\CCCCCCCC(=O)N(C)CC(=O)O,–,27% (inactive)
O=C[C@H](O)[C@H](O)[C@H](O)CO,–,3.5% (inactive)
